Source: PubChem BioAssay
Not all results are given here.
aSyn UTR act = Activators via SNCA 5'UTR binding, MLPCN; activity score, % (tested at 7.5 µM), hits read low; alpha-synuclein 5'UTR reporter, activators screen; AID 1814, 2009; 300,000 tested, 7.1% active; in the data active means activity score below about -60%
Hits are given with their value; . = inactive.

SMILES | aSyn UTR act
O=C(CCc1ccccc1)Nc1ccc(NC(=O)c2ccco2)nc1 | -70.8
Clc1ccccc1/C=N/NC1=Nc2cccc3cccc1c23 | -230
Cc1csc2nc(CSc3nc4ccccc4o3)c(Br)n12 | -129
CC(=O)Nc1ccccc1C(=O)C(=O)Nc1ccc(C)c(F)c1 | -264
CCc1ccc(-c2cc3c(=O)n(CC(=O)NCc4ccccc4F)ncn3n2)cc1 | -70.1
N/C(=N\OC(=O)c1ccco1)c1ccccn1 | -118.8
COc1ccc2cc(/C=N/NC(=O)c3ccc(CN(c4ccc(C)c(C)c4)S(C)(=O)=O)cc3)c(Cl)nc2c1 | .
CSc1ccccc1OCc1cc(C(=O)N(C)Cc2nonc2C)no1 | -119
O=C(NC1CCCC1)c1cc(-c2ccc(Cl)c(Cl)c2)on1 | -150.8
CCOC(=O)N1CC=C2C(C#N)=C(N)C(C#N)(C#N)[C@H](c3ccc(OCC)c(OCC)c3)[C@H]2C1 | -78
C/C(=N\Nc1cc(N2CCOCC2)ncn1)c1ccccc1 | -79.1
CCOc1ccc(OCCOc2ncnc3ccccc23)cc1 | -70
CC(C)CN(C)C(=O)CCc1nnc(Cc2cccc(C(F)(F)F)c2)o1 | -143
CCCCOc1ccc(C(=O)Nc2ccncc2)cc1 | -123
COc1ccc(/C=C/C(=O)N2CCCc3ccccc32)cc1 | -93.0
C=CCc1c(C)nc(SC)nc1Nc1ccc(C(C)=O)cc1 | -76
O=C(Nc1ccc2ccccc2c1)c1onc2c1CCCC2 | -71.4
Cc1ccc(C(=O)Nc2ccnc(-c3cccnc3)n2)cc1 | -268.6
COc1ccc(NC(=O)NC2CCCCC2C)cc1 (stereo not drawn) | -81
Cc1onc(-c2c(Cl)cccc2Cl)c1C(=O)N/N=C(\N)COc1ccc(Cl)cc1 | .
c1ccc(-n2ncc3c(N4CCCCC4)ncnc32)cc1 | .
O=c1c(Cl)nc2cc(Cl)ccc2n1CCNc1ncc(C(F)(F)F)cc1Cl | .
O=C(Nc1ccccc1)C1=C[C@H](c2ccc(C(F)(F)F)cc2)C[C@H](OCCCCO)O1 | -91.2
COc1cccc(NC(=O)c2cc3ccccc3cc2OC)c1 | -151
COC(=O)c1ccc(-c2ccc(/C=N/NC(=O)CC3(C)OCCCO3)o2)cc1 | -66.6
SMILES | aSyn UTR act
O=C(Nc1cc2c(cc1Cl)OCCCO2)c1ccc(F)cc1 | -89.8
O=C(CSc1nnc2ccccn12)N1CCc2ccccc21 | -98
CC(=O)NNc1ncnc2c1cnn2-c1ccc(C)c(Cl)c1 | -69.0
O=C(O)c1ccc(N/N=C/c2ccc(-c3cc(Cl)ccc3Cl)o2)cc1 | -156
O=C1OC(c2ccc3c(c2)OCO3)N(C(=O)c2ccc(Cl)c(Cl)c2)c2ccccc21 (stereo not drawn) | -90.6
O=C(COC(=O)c1ccccn1)Nc1nc(-c2ccccc2)cs1 | -80
Fc1c(F)c(F)c(N/N=C/c2c[nH]c3ccccc23)c(F)c1F | -103
COc1ccc(NC(=O)c2oc3ccccc3c2C)c(OC)c1 | -215.6
O=C(Nc1ccc2oc(-c3ccccc3F)nc2c1)c1ccccc1F | -188.0
CCCc1cc(C(=O)Nc2ccc(F)cc2F)no1 | -116.0
CCOC(=O)Cc1csc(-n2sc3ccccc3c2=O)n1 | -89
O=C(O)c1cc(NN=C2CCN(Cc3ccccc3)CC2)ccc1Cl | -201.9
CCN(CC)C(=O)CSc1nnc(-c2ccccc2)o1 | -137
CCOc1ccc(NC(=S)NC(=O)/C=C/c2ccc(Br)cc2)c([N+](=O)[O-])c1 | -79
Cc1c(NC(=O)c2ccc(Br)o2)cccc1C(=O)O | -86
Cc1ccc(COc2ccc(-c3nnco3)cc2)cc1 | -118.1
Cc1ccc(NC(=O)CCOc2ccccc2)cc1 | -203
O=C(Nc1ccc(F)c(Cl)c1)c1ccc2c(=O)n3c(nc2c1)CCCCC3 | -166
CCSc1nnc(-c2ccccc2N)c(=O)[nH]1 | -67.5
Cc1cccc(N=Nc2cnc(N)s2)c1 | -109
O=C(Oc1ccc(/C=N/NC(=O)c2ccccn2)cc1)c1cccc(F)c1 | -116
COc1cccc(-c2cc(C(=O)NCc3cccs3)no2)c1 | -156
COc1ccc2nc(NC(=O)c3ccc([N+](=O)[O-])o3)sc2c1 | -161
CCCCOc1ccccc1NC(=O)Cn1c(-c2nonc2N)nc2ccccc21 | .
O=C(Nc1ccc(NC(=O)c2cccs2)cc1)c1ccccc1 | -140.4
SMILES | aSyn UTR act
Oc1oc(-c2ccccc2)nc1/C=N/c1nccs1 | -86
CC1Oc2ccccc2C=C1/C=N/NC(=O)c1ccccc1O (stereo not drawn) | -131
COCCc1nc2ccc(C(=O)N(C)Cc3cccc(-n4cccn4)c3)cc2o1 | -75
O=C(Nc1ccc(NC(=O)c2ccccc2Cl)nc1)c1ccco1 | -102.3
CCCCOc1ccc(C(=O)C(CN2CCOCC2)c2ccccc2)cc1 (stereo not drawn) | -134
CCC1=Nc2cc(C(=O)NCCCOC)ccc2Sc2ccccc21 | .
COc1ccc(/C(C)=N/Nc2nc3ccccc3nc2C)cc1 | -67
COc1ccccc1C(=O)Nc1ccc2c(c1)nc(CCNC(C)=O)n2C | -73
C=CCn1c2ccccc2c(=O)c2cc(C#Cc3ccsc3)ccc21 | -211.2
O=C(c1ccccc1Br)N1CCCC(c2nc(-c3cccs3)no2)C1 (stereo not drawn) | -63.4
COCCCNc1nnc(Cc2ccc(Cl)cc2)c(=O)[nH]1 | .
CCC(=O)Nc1nc2ccccc2n1Cc1ccccc1Cl | .
Cc1ccc(-c2csc(NC(=O)/C=C/c3ccco3)c2C(=O)O)cc1 | -79
CCC(C)c1ccc(NC(=O)N2CCOCC2)cc1 (stereo not drawn) | -102
